# Structures can show the parent of a compound that is named as a salt. Values without a mark were called inactive.
# System: A549-GM130-SQSTM1
# Experiment: phenotypically active (imaging signature differs from DMSO and reproducible) at any of 0.3-9 uM (binary (1 = active, 0 = inactive)); higher = active
# Settings: treatment time: 24 h
# Procedure, shortened: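 Fifteen gene-edited A549, HepG2 and WPMY1 reporter lines (BFP segmentation plus GFP and RFP/FusionRed markers) were treated at 0.3, 1, 3 or 9 µM for 24 h, four wells each, then imaged live. Live-cell features per well were normalised to DMSO control wells. Deviation required ≥3 of 4 wells beyond the 95th percentile of DMSO Euclidean distances, and reproducibility required median replicate Pearson correlation above the 95th percentile of non-replicates. Phenotypic activity needed both criteria.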
row,SMILES,phenotypically active
1,CC[C@H]1CN2CC[C@H]1C[C@@H]2[C@@H](O)c1ccnc2ccc(OC)cc12 [Hydroquinidine HCl],0
2,COc1cc2c(c(OC)c1OC)-c1ccc(O)c(=O)cc1[C@@H](N)CC2 [Trimethylcolchicinic acid],1 (active)
3,C[C@@]1(CO)[C@H](O)CC[C@@]2(C)[C@H]1CC[C@H]1C[C@@H]3C[C@@]12CC[C@]3(O)CO [Aphidicolin],1 (active)
4,COC(=O)[C@@]1(O)C[C@H]2O[C@]1(C)n1c3ccccc3c3c4c(c5c6ccccc6n2c5c31)C(=O)NC4,1 (active)
5,COc1ccc(N(C(=O)Oc2c(C)cccc2C)c2ccnc(Nc3ccc(N4CCN(C)CC4)cc3)n2)c(OC)c1,1 (active)
6,COc1ccc2c(c[n+](C)c3c4cc5c(cc4ccc23)OCO5)c1OC [Chelerythrine chloride],0
7,CC[C@@H]1C=CC=CC[C@H](C)[C@@H](O)[C@](C)(O)C(=O)[C@H](C)[C@@H](O)[C@H](C)C(=O)[C@H](C)[C@@H](O)[C@H](C)C=CC(=O)O[C@H]2[C@@H](C)[C@@H](CC1)O[C@@]1(CC[C@@H](C)[C@@H](C[C@H](C)O)O1)[C@@H]2C [Oligomycin A],1 (active)
8,CC(C)[C@@]1(NC(=O)[C@@H]2C[C@@H]3c4cccc5[nH]cc(c45)C[C@H]3N(C)C2)O[C@@]2(O)[C@@H]3CCCN3C(=O)[C@H](Cc3ccccc3)N2C1=O [Dihydroergocristine mesylate],1 (active)
9,O=c1[nH]c2ccccc2n1C1CCN(CCCC(c2ccc(F)cc2)c2ccc(F)cc2)CC1 [pimozide],1 (active)
10,C[C@]12CC[C@H]3[C@@H](CC[C@]4(O)C[C@@H](O)CC[C@]34C=O)[C@@]1(O)CC[C@@H]2C1=CC(=O)OC1 [Strophanthidin],1 (active)
11,CN1CCC2=C[C@H](O)[C@H]3OC(=O)c4cc5c(cc4[C@H]3[C@@H]21)OCO5 [Hippeastrine hydrobromide],0
12,C=C1[C@@H](O)C2C=CC[C@H](C)C(=O)[C@](C)(O)C=C[C@@H](OC(C)=O)[C@]23C(=O)N[C@H](Cc2ccccc2)[C@@H]3[C@@H]1C (stereo partly specified) [Cytochalasin D],1 (active)
13,COc1ccc(C[C@H]2NC[C@H](O)[C@H]2OC(C)=O)cc1 [Anisomycin],1 (active)
14,C[C@@H]1CC[C@H]2[C@@H](C)C(=O)O[C@@H]3O[C@@]4(C)CC[C@@H]1[C@]32OO4 [Artemisinin],1 (active)
15,O=C1NC(=O)c2c1c1c3ccccc3n3c1c1c2c2ccccc2n1C1CCC3O1,1 (active)
16,Cc1sc2c(c1C)C(c1ccc(Cl)cc1)=N[C@@H](CC(=O)OC(C)(C)C)c1nnc(C)n1-2,1 (active)
17,CN1C[C@H](C(=O)N[C@]2(C)O[C@@]3(O)[C@@H]4CCCN4C(=O)[C@H](Cc4ccccc4)N3C2=O)C[C@@H]2c3cccc4[nH]cc(c34)C[C@H]21.CN1C[C@H](C(=O)N[C@]2(C)O[C@@]3(O)[C@@H]4CCCN4C(=O)[C@H](Cc4ccccc4)N3C2=O)C[C@@H]2c3cccc4[nH]cc(c34)C[C@H]21 [dihydroergotamine],1 (active)
18,C[C@@]12C(=O)OC(=O)[C@]1(C)[C@H]1CC[C@@H]2O1 [Cantharidin],1 (active)

row,SMILES,phenotypically active
1,COc1cc2c(c(OC)c1OC)-c1ccc(OC)c(=O)cc1[C@@H](NC(C)=O)CC2 [colchicine],1 (active)
2,CC(C)(O)[C@H]1O[C@H]2CC[C@@]3(C)[C@@](O)(CC[C@H]4Cc5c([nH]c6ccccc56)[C@@]43C)C2=CC1=O [paxilline],0
3,N#CC(C#N)=NNc1cccc(Cl)c1,1 (active)
4,Cc1c(C(=O)Nc2cccc(C(F)(F)F)c2)cc(-c2ccccc2)n1CCCN1CCOCC1,1 (active)
5,CCN1CCN(C(=O)Cc2ccc(Nc3ncc(F)c(Nc4ccc(C(=O)Nc5ccccc5Cl)cc4)n3)cc2)CC1,1 (active)
6,CC(C)(C)c1cc(C=C(C#N)C#N)cc(Br)c1O,1 (active)
7,O=C(NCCN1CCC2(CC1)C(=O)NCN2c1cccc(F)c1)c1ccc(F)c(F)c1 [ML 298 hydrochloride],1 (active)
8,CC(C)(N)Cc1ccccc1 [phentermine],0
9,CCn1cnc2c(Nc3cccc(Cl)c3)nc(N[C@H]3CCCC[C@H]3N)nc21,1 (active)
10,O=C(Nc1ccncc1)C(=O)c1cn(Cc2ccc(Cl)cc2)c2ccccc12 [Indibulin],1 (active)
11,CC[C@@H](C(=O)[C@@H](C)[C@@H](O)[C@H](C)[C@@H]1O[C@@H]([C@@H](CC)C(=O)O)CC[C@@H]1C)[C@H]1O[C@]2(C=C[C@@H](O)[C@]3(CC[C@@](C)([C@H]4CC[C@](O)(CC)[C@H](C)O4)O3)O2)[C@H](C)C[C@@H]1C [Salinomycin Sodium],1 (active)
12,CC[C@@H](CO)NC(=O)[C@@H]1C=C2c3cccc4c3c(cn4C)C[C@H]2N(C)C1 [methysergide],1 (active)
13,CN1C[C@H](C(=O)N[C@]2(C)O[C@@]3(O)[C@@H]4CCCN4C(=O)[C@H](Cc4ccccc4)N3C2=O)C=C2c3cccc4[nH]cc(c34)C[C@H]21 [ergotamine],1 (active)
14,C[C@H](CCC(=O)O)C[C@H](C)C[C@H](C)C(=O)/C=C(\O)[C@H](C)C[C@H](C)C/C=C/[C@@H](C)[C@@H](O)[C@@H](C)[C@@H](O)C[C@@H]1CC[C@@](C)([C@H]2CC[C@@](C)([C@@H](C)O)O2)O1 [Ionomycin free acid],0
15,N#CC(C#N)=NNc1ccc(OC(F)(F)F)cc1,1 (active)
16,COC1=CC(C)=C[C@@H](C)[C@@H](O)[C@@H](C)CC(C)=CC=C[C@H](OC)[C@@H]([C@@H](C)[C@@H](O)[C@H](C)[C@@]2(O)C[C@@H](O)[C@H](C)[C@@H](C(C)C)O2)OC1=O [Bafilomycin A1],1 (active)
17,COc1cc([C@@H]2c3cc4c(cc3[C@H](O)[C@H]3COC(=O)[C@H]23)OCO4)cc(OC)c1OC [Podophyllotoxin],1 (active)
18,CC[C@]12C=CCN3CC[C@]4(C(=C(C(=O)OC)C1)Nc1ccccc14)[C@@H]32 [Tabersonine dichlorhydrate],1 (active)

# From the supplement of paper PMC7411054
